Most compounds without a hit are left out; they make up all but 3.7% or so of the library.
Rv3671c inh = inhibitors of M. tuberculosis serine protease Rv3671c | P9WHR9 | actives 0.048% (n = 320,000) | inhibition, % at 5.96 µM | AID 2606; in the data active = inhibition above about 38%;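 also: extracellular domain of Rv3671c used as enzyme; 0% = enzyme with DMSO and 100% = no enzyme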
GDH-TPI counter-1 = GDH-TPI coupled enzyme inhibition counter-screen; GDH-TPI coupled enzyme counterscreen, NADH absorbance; inhibition, % at 4.8 µM; actives 1.2% (n = 360,000); AID 588335; in the data active = inhibition above about 30%;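 also: 0% = DMSO wells and 100% = wells lacking the enzyme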
Mtb FBA inh = inhibits M. tuberculosis FBA enzyme; P9WQA3; purified M. tuberculosis FBA, fluorescence read-out; inhibition, % at 1 µM; actives 2.3% (n = 360,000); AID 588726; in the data active = inhibition above about 27%;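 also: 0% = vehicle and 100% = reference inhibitor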
Mtb betalactam = beta-lactam sensitization of Mtb H37Rv; M. tuberculosis H37Rv growth with meropenem, percent inhibition; inhibition, % at 25 µM; actives 0.27% (n = 330,000);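 also: growth measured after seven days incubation then overnight dye step; 0% = bacteria only wells and 100% = bacteria with antibiotic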
FadD28 FP inh = M. tuberculosis FadD28 bisubstrate binding inhibition; inhibition, % at 12.5 µM; actives 0.22% (n = 360,000); FadD28 bisubstrate probe binding, fluorescence polarization; AID 588549; in the data active = inhibition above about 8.5%, passing the limit was not always enough
UGM FP inh = inhibitors of M. tuberculosis UDP-galactopyranose mutase. actives 0.06% (n = 320,000). purified UGM, fluorescence polarization probe displacement. inhibition, % at 10 µM. AID 504406; in the data active = inhibition above about 10%, passing the limit was not always enough
Target sequence (P9WIQ1 whole entry, looked up): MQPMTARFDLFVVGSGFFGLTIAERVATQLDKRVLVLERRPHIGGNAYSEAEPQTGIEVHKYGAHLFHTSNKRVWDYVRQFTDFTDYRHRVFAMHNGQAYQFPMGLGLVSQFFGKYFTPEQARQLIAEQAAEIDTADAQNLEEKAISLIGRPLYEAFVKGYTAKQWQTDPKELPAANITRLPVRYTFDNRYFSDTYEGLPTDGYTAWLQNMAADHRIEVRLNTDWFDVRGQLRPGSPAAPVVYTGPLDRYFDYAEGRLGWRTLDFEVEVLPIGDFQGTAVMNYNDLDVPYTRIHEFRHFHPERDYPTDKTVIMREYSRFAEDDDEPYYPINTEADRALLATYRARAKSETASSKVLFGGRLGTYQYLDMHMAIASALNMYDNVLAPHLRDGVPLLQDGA
Mtb FBA inh conf = Mtb FBA inhibition, confirmed; actives 78% (n = 5,600); inhibition, % at 1 µM; shares compounds with Mtb FBA inh; purified M. tuberculosis FBA, fluorescence read-out; in the data active = inhibition above about 27%;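 also: 0% = vehicle wells and 100% = reference inhibitor wells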
GDH-TPI counter-2 = counter-screen for M. tuberculosis FBA inhibitors: GDH-TPI coupled enzyme inhibition; inhibition, % at 1 µM; actives 81% (n = 5,600); GDH-TPI coupled enzyme counterscreen, fluorescence; shares compounds with Mtb FBA inh; in the data active = inhibition above about 10%
GDH-TPI DR = counter-screen for M. tuberculosis FBA inhibitors: GDH-TPI dose response | actives 79% (n = 170) | AID 652145 | shares compounds with Mtb FBA inh | IC50, µM | GDH-TPI coupled enzyme assay, fluorescence, artifact counterscreen
* marks the source's active call; other numbers are inactive results. Unless noted, no rule for the calls is given here.

How did CNc1ccccc1C(=O)OCC(=O)Nc1ccc2c(c1)OCO2 do in these assays?
Rv3671c inh: 2.8; GDH-TPI counter-1: 1.8; Mtb FBA inh: 53.4*; Mtb betalactam: 3.3; FadD28 FP inh: -3.2; UGM FP inh: -0.1; Mtb FBA inh conf: 101.3*; GDH-TPI counter-2: 68.7*

How did CCOC(=O)N1CCN(C(=O)c2cc(S(=O)(=O)N3CCc4ccccc43)ccc2OC)CC1 do in these assays?
Rv3671c inh: 4.7; GDH-TPI counter-1: 0.0; Mtb FBA inh: -1.9; Mtb betalactam: -4.5; FadD28 FP inh: -1.8; UGM FP inh: -2.2

What do the screens show for `OC[C@@H]1[C@@H](c2ccc(F)cc2)C(c2ccccc2)=NN1c1ccccc1`?
GDH-TPI counter-1: 7.3; Mtb FBA inh: 29.4*; FadD28 FP inh: 1.3; Mtb FBA inh conf: 47.9*; GDH-TPI counter-2: 44.8*

How did CCOC(=O)Nc1nnc(-c2cccc(OC)c2)s1 do in these assays?
Rv3671c inh: -5.7; GDH-TPI counter-1: 10.5; Mtb FBA inh: 97.8*; Mtb betalactam: -3.3; FadD28 FP inh: -0.2; UGM FP inh: -0.4; Mtb FBA inh conf: active; GDH-TPI counter-2: 178.1*

What do the screens show for `Cc1ccc(S(=O)(=O)N2C[C@H]3[C@H]4C(=O)N(c5ccccc5)C(=O)[C@H]4C[C@H](OC(=O)Nc4c(C)noc4C)[C@@]3(O)C2)cc1`?
GDH-TPI counter-1: -3.8; Mtb FBA inh: -0.5; FadD28 FP inh: 0.1

What do the screens show for `O=C1c2ccccc2C(=O)N1c1nc2nccc(-c3ccccc3)n2n1`?
Rv3671c inh: -4.8; GDH-TPI counter-1: 7.9; Mtb FBA inh: 32.4*; Mtb betalactam: -7.3; FadD28 FP inh: -1.2; UGM FP inh: -1.3; Mtb FBA inh conf: 31.3*; GDH-TPI counter-2: 35.3*

Results for COc1ccc(NC(=O)N(C)C[C@H]2Oc3ccc(NC(=O)C4CC4)cc3CC(=O)N([C@@H](C)CO)C[C@@H]2C)cc1 ?
Rv3671c inh: 4.9; GDH-TPI counter-1: -7.3; Mtb FBA inh: 0.1; Mtb betalactam: -1.6; FadD28 FP inh: -1.5

What do the screens show for `Cn1nc(C(C)(C)C)cc1C(=O)N1CCCCC1c1cc(C(=O)N2CCOCC2)no1` (stereo unspecified)?
GDH-TPI counter-1: 6.4; Mtb FBA inh: -3.0; FadD28 FP inh: -1.1

What do the screens show for `Cc1ccc(C)c(N2CCN(C(=O)CCCn3ncn4c(cc5occc54)c3=O)CC2)c1`?
Rv3671c inh: 10.3; GDH-TPI counter-1: 4.3; Mtb FBA inh: -0.3; Mtb betalactam: 27.4; FadD28 FP inh: -2.4; UGM FP inh: -2.4

What do the screens show for `Cc1ccc(-c2cc(C(=O)NCCc3ccc(S(N)(=O)=O)cc3)c3ccccc3n2)cc1`?
Rv3671c inh: -63.6; GDH-TPI counter-1: 13.0; Mtb FBA inh: 34.1*; Mtb betalactam: 24.5; FadD28 FP inh: 0.0; UGM FP inh: -2.7; Mtb FBA inh conf: 176.7*; GDH-TPI counter-2: 179.0*

How did CC(C)SCC(=O)Nc1ncc2c(n1)-c1ccccc1CC2 do in these assays?
Rv3671c inh: -0.4; GDH-TPI counter-1: 7.4; Mtb FBA inh: 28.8*; Mtb betalactam: 1.8; FadD28 FP inh: -1.6; UGM FP inh: 1.6; Mtb FBA inh conf: 3.2; GDH-TPI counter-2: 1.7

How did COc1ccc(CN2CCC2(C)C(=O)Nc2cccc(NS(C)(=O)=O)c2)c2ccccc12 (stereo unspecified) do in these assays?
GDH-TPI counter-1: 5.8; Mtb FBA inh: 0.4; FadD28 FP inh: -0.8

What do the screens show for `CC(=O)c1cc2c(C)cc(=O)oc2cc1O`?
Rv3671c inh: -7.7; GDH-TPI counter-1: 17.2; Mtb FBA inh: 9.0; Mtb betalactam: -5.5; FadD28 FP inh: -2.7; UGM FP inh: -0.8

Results for CC(C)(C)OC(=O)N1CCC(C(=O)Nc2cccc(C(=O)NC3CC3)c2)CC1 ?
GDH-TPI counter-1: -2.8; Mtb FBA inh: 0.5; FadD28 FP inh: -0.1

Screening data: PubChem BioAssay, several laboratories
